The values that follow come from PubChem BioAssay (EPA / NIEHS).

Calls of active or inactive are those of the source. Rule for the calls: active = hit-call score of the fitted dose curve at least 0.9, where 1 is the maximum; inactive = score below 0.9.

Read-out in test [1]: Interleukin-6 (IL6), IL6 (gene 3569)
Description: BSK_CASM3C_IL6: BioMAP Diversity Plus: CASM3C Assay for Interleukin-6 (IL6) Biomarker Activity for (AID 2283040). The note with it: primary human coronary artery smooth muscle cells; actives raise or lower the signal.

Read-out in test [2]: Tissue plasminogen activator (tPA), PLAT (gene 5327)
Description: BSK_BE3C_tPA: BioMAP Diversity Plus: BE3C Assay for Tissue plasminogen activator (tPA) Biomarker Activity (AID 2283041).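 For outcome: tPA level quantified by ELISA one day after compound addition.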 The note with it: primary human bronchial epithelial cells; actives raise or lower the signal. An outline of the steps:
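Using human lung primary bronchial epithelial cells, tPA was measured by ELISA 24 h after dosing; data fitted relative to DMSO.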

Read-out in test [3]: Interleukin-8 (IL8), CXCL8 (gene 3576)
Description: BSK_CASM3C_IL8: BioMAP Diversity Plus: CASM3C Assay for Interleukin-8 (IL8) Biomarker Activity (AID 2283042).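 Note: IL-8 protein level quantified by ELISA.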 The note with it: primary human coronary artery smooth muscle cells; actives raise or lower the signal.

Read-out in test [4]: Human Leukocyte Antigen - DR isotype (HLADR), HLA-DRA (gene 3122)
Description: BSK_CASM3C_HLADR: BioMAP Diversity Plus: CASM3C Assay for Human Leukocyte Antigen - DR isotype (HLADR) Biomarker Activity (AID 2283043).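 Note: cell-surface HLA-DR protein level quantified by ELISA.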 To be noted: primary human coronary artery smooth muscle cells; actives raise or lower the signal.

Read-out in test [5]: Macrophage colony-stimulating factor (MCSF), CSF1 (gene 1435)
Description: BSK_CASM3C_MCSF: BioMAP Diversity Plus: CASM3C Assay for Macrophage colony-stimulating factor (MCSF) Biomarker Activity (AID 2283044).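 Note: M-CSF protein amount quantified by ELISA after 24 h exposure.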 To be noted: primary human coronary artery smooth muscle cells; actives raise or lower the signal.

Read-out in test [6]: Low-density lipoprotein receptor (LDLR), LDLR (gene 3949)
As to the kind of experiment: BSK_CASM3C_LDLR: BioMAP Diversity Plus: CASM3C Assay for Low-density lipoprotein receptor (LDLR) Biomarker Activity (AID 2283045).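 Note: LDLR protein level on the cell surface quantified by ELISA.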 To be noted: primary human coronary artery smooth muscle cells; actives raise or lower the signal.

Read-out in test [7]: Monocyte Chemoattractant Protein-1 (MCP1), CCL2 (gene 6347)
As to the kind of experiment: BSK_CASM3C_MCP1: BioMAP Diversity Plus: CASM3C Assay for Monocyte Chemoattractant Protein-1 (MCP1) Biomarker Activity (AID 2283046).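 Note: MCP-1 level quantified by ELISA 24 h after dosing.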 To be noted: primary human coronary artery smooth muscle cells; actives raise or lower the signal.

Test [8] can be described thus: BSK_CASM3C_Proliferation: Cell Proliferation Assessment in the BioMAP Diversity Plus: CASM3C Assay (AID 2283047).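 Note: sulforhodamine B total protein stain as relative cell number at 560 nm; sub-confluent cells exposed 48 h before staining; fitted both ways against DMSO so gain or loss of cell number.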 To be noted: primary human coronary artery smooth muscle cells.
Read-out in test [9]: Monokine induced gamma interferon (MIG), CXCL9 (gene 4283)
Description: BSK_CASM3C_MIG: BioMAP Diversity Plus: CASM3C Assay for Monokine induced gamma interferon (MIG) Biomarker Activity (AID 2283048).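 Note: MIG protein level measured by ELISA.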 The note with it: primary human coronary artery smooth muscle cells; actives raise or lower the signal.

Read-out in test [10]: serum amyloid A (SAA), SAA1 (gene 6288)
As to the kind of experiment: BSK_CASM3C_SAA: BioMAP Diversity Plus: CASM3C Assay for serum amyloid A (SAA) Biomarker Activity (AID 2283049).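 Note: SAA protein level quantified by ELISA.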 The note with it: primary human coronary artery smooth muscle cells; actives raise or lower the signal.

Test [11] is described as follows: BSK_CASM3C_SRB: Viability Assessment in the BioMAP Diversity Plus: CASM3C Assay (AID 2283050).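 Note: total protein by SRB staining as cytotoxicity measure in parallel cultures; cells exposed to compound for 24 h.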 To be noted: primary human coronary artery smooth muscle cells.
Read-out in test [12]: Thrombomodulin, THBD (gene 7056)
As to the kind of experiment: BSK_CASM3C_Thrombomodulin: BioMAP Diversity Plus: CASM3C Assay for Thrombomodulin Biomarker Activity (AID 2283051).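 Note: thrombomodulin protein level measured by ELISA 24 h after dosing.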 The note with it: primary human coronary artery smooth muscle cells; actives raise or lower the signal.

Read-out in test [13]: Tissue Factor, F3 (gene 2152)
Description: BSK_CASM3C_TissueFactor: BioMAP Diversity Plus: CASM3C Assay for Tissue Factor Biomarker Activity (AID 2283052).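 Note: cell surface tissue factor protein level read by ELISA.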 To be noted: primary human coronary artery smooth muscle cells; actives raise or lower the signal.

Read-out in test [14]: Interferon-gamma inducible Protein 10 (IP10), CXCL10 (gene 3627)
As to the kind of experiment: BSK_hDFCGF_IP10: BioMAP Diversity Plus: hDFCGF Assay for Interferon-gamma inducible Protein 10 (IP10) Biomarker Activity (AID 2283053). The note with it: primary human foreskin fibroblasts; actives raise or lower the signal. Put shortly:
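Chemical-treated human skin fibroblasts (primary) were sampled at 24 h for IP-10 by ELISA. Both increases and decreases relative to DMSO were scored.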

Read-out in test [15]: Urokinase-type plasminogen activator receptor (uPAR), PLAUR (gene 5329)
Description: BSK_CASM3C_uPAR: BioMAP Diversity Plus: CASM3C Assay for Urokinase-type plasminogen activator receptor (uPAR) Biomarker Activity (AID 2283054).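 Note: cell-surface uPAR protein level quantified by ELISA.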 The note with it: primary human coronary artery smooth muscle cells; actives raise or lower the signal.

Read-out in test [16]: Vascular cell adhesion molecule 1 (VCAM1), VCAM1 (gene 7412)
As to the kind of experiment: BSK_CASM3C_VCAM1: BioMAP Diversity Plus: CASM3C Assay for Vascular cell adhesion molecule 1 (VCAM1) Biomarker Activity (AID 2283055).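 Note: VCAM-1 protein level quantified by ELISA on the cells.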 To be noted: primary human coronary artery smooth muscle cells; actives raise or lower the signal.

Read-out in test [17]: Collagen III, COL3A1 (gene 1281)
As to the kind of experiment: BSK_hDFCGF_CollagenIII: BioMAP Diversity Plus: hDFCGF Assay for Collagen III Biomarker Activity (AID 2283056). To be noted: primary human foreskin fibroblasts; actives raise or lower the signal. Put shortly: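 Human foreskin primary fibroblasts were exposed to test chemicals for 24 h, after which collagen III was quantified by ELISA. Activity was fitted bidirectionally against DMSO as negative control and baseline.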

Read-out in test [18]: Epidermal growth factor receptor (EGFR), EGFR (gene 1956)
Description: BSK_hDFCGF_EGFR: BioMAP Diversity Plus: hDFCGF Assay for Epidermal growth factor receptor (EGFR) Biomarker Activity (AID 2283057). The note with it: primary human foreskin fibroblasts; actives raise or lower the signal. Put shortly: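 Cell-based multiplexed assay in primary human foreskin fibroblasts. EGFR is read by ELISA 24 h after treatment and compared with DMSO controls.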

Read-out in test [19]: Interleukin-8 (IL8), CXCL8 (gene 3576)
Description: BSK_hDFCGF_IL8: BioMAP Diversity Plus: hDFCGF Assay for Interleukin-8 (IL8) Biomarker Activity (AID 2283058). The note with it: primary human foreskin fibroblasts; actives raise or lower the signal. An outline of the steps:
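hDFCGF human dermal fibroblasts; 24 h chemical exposure; IL-8 by ELISA; bidirectional curve fit vs DMSO baseline; gain or loss of signal scored.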

Test [20] is described as follows: BSK_hDFCGF_Proliferation: Cell Proliferation Assessment in the BioMAP Diversity Plus: hDFCGF Assay (AID 2283059).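 Note: curves fitted for both rise and fall of signal versus DMSO baseline.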 To be noted: primary human foreskin fibroblasts. An outline of the steps:
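Steps: dose primary human dermal fibroblasts (foreskin); […] fix in 10% TCA; stain with 0.1% SRB; read 560 nm; fit gain or loss of signal against DMSO.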

By AC50 is commonly meant the concentration giving half of the maximal activity seen.

Regarding `CS(=O)(=O)c1ccc([C@@H](CC2CCCC2)C(=O)Nc2cnccn2)cc1Cl`, the outcome in [1], in test [2], in [3], in test [4], in [5] and in test [6] was inactive. In addition, the outcome in test [7], in [9], in test [10], in test [11], in [12] and in test [13] was inactive. Also, the outcome in [14], in test [16], in test [17], in test [18] and in test [19] was inactive. Further, the AC50 was 26.9 µM (active) in [8], 26.3 µM (active) in [15] and 20 µM (active) in test [20].

As for `O=C(NO)c1ccccc1`, the outcome in test [1], in test [2], in test [3], in test [4], in test [6] and in test [7] was inactive. Further, the outcome in test [8], in test [9], in test [10], in test [11], in test [12] and in test [13] was inactive. The result in test [14], in [15], in [16], in test [17], in [18] and in test [19] was inactive. Moreover, the AC50 in test [5] is 2.51 µM (active).

For the compound `COC1=CC(=O)C[C@@H](C)[C@]12Oc1c(Cl)c(OC)cc(OC)c1C2=O`, the outcome in test [1], in test [3], in test [4], in test [5], in test [6] and in test [9] was inactive. In addition, the outcome in test [10], in test [11], in [12], in test [14], in test [15] and in test [16] was inactive. The result in test [17], in test [18] and in test [19] was inactive. The values for the AC50 in test [7], in test [8] and in test [13] were 4.25 µM (active), 7.06 µM (active) and 2.12 µM (active), respectively.

Regarding `Oc1cc2ccccc2cc1O`, the outcome in test [1], in test [2], in [3], in test [4], in test [5] and in test [6] was inactive. In addition, the result in test [7], in [8], in test [9], in [10], in test [11] and in test [12] was inactive. For the same compound, the outcome in test [13], in test [14], in test [15], in test [16], in test [18] and in test [19] was inactive. The AC50 in [17] is 20 µM (active); in test [20], 29.7 µM (active).

`O=C(O)CCC(F)(F)C(F)(F)C(F)(F)C(F)(F)C(F)(F)C(F)(F)F`: the result in [1], in [2], in [3], in [4], in test [5] and in test [6] was inactive. The outcome in test [7], in test [8], in [9], in [10], in [11] and in test [12] was inactive. Moreover, the result in test [13], in [14], in test [15], in [16], in test [17] and in test [18] was inactive. Besides, the result in [19] and in [20] was inactive.

Consider `CC(C)(C)c1ccc(O)c(O)c1`, for which the result in test [1], in test [2], in test [4], in test [5], in test [6] and in test [7] was inactive. Besides, the result in test [9], in [10], in [11], in test [13], in test [15] and in test [18] was inactive. In addition, the outcome in test [19] was inactive. Also, the half-maximal activity concentration (AC50) was 20 µM (active) in test [12], 32.3 µM (active) in [14], 4.99 µM (active) in test [16] and 34.7 µM (active) in test [17].

On to `O=C(c1ccccc1)c1ccccc1`, for which the outcome in test [1], in [2], in test [3], in test [4], in test [5] and in test [6] was inactive. The result in test [7], in test [8], in test [9], in test [10], in [11] and in [12] was inactive. Besides, the outcome in [13], in test [14], in [15], in [16], in test [17] and in [18] was inactive. In addition, the outcome in [19] and in [20] was inactive.

`CCCCCCCCCCCCOS(=O)(=O)O`: the outcome in test [1], in [3], in test [4], in test [5], in test [6] and in [8] was inactive. In addition, the result in [9], in test [11], in test [12], in [13], in test [15] and in test [16] was inactive. The result in test [17] and in test [19] was inactive. Besides, the figures for the half-maximal activity concentration (AC50) in [2], in [14] and in [18] were 27.5 µM (active), 26.3 µM (active) and 20 µM (active), respectively.

Consider `Cc1cccc2c1ccc1ccccc12`, for which the outcome in test [1], in [2], in [3], in [4], in test [5] and in test [6] was inactive. Further, the outcome in test [7], in [8], in test [9], in test [10], in test [11] and in test [12] was inactive. The outcome in test [13], in [14], in [15], in test [16], in test [17] and in test [18] was inactive. In addition, the outcome in test [19] and in [20] was inactive.

With `Clc1ccc(Nc2nnc(Cc3ccncc3)c3ccccc23)cc1`, the result in [1], in test [2], in [3], in test [4], in test [5] and in test [6] was inactive. For the same compound, the result in test [7], in test [11], in test [12], in test [14], in [15] and in [16] was inactive. In addition, the outcome in test [17] and in [19] was inactive. Besides, the AC50 is 3.48 µM (active) in test [8], 507 nM (active) in test [10] and 8.4 µM (active) in test [13].

As for `CCCCC(CC)C(=O)OCCOCCOCCOCCOC(=O)C(CC)CCCC` (stereo unspecified), in test [1], the AC50 is 11.3 µM (active). For the same compound, the result in [2], in [3], in test [4], in [5], in [6] and in [7] was inactive. Also, the result in test [8], in [9], in test [10], in [11], in test [12] and in [13] was inactive. Moreover, the outcome in test [14], in [15], in [16], in test [17], in test [18] and in test [19] was inactive.

`CCCCC=O`: the result in test [1], in test [2], in test [3], in test [4], in test [5] and in [6] was inactive. Further, the outcome in test [7], in test [8], in [9], in test [10], in test [11] and in [12] was inactive. Besides, the result in test [13], in test [14], in test [15], in test [16], in test [17] and in [18] was inactive. Further, in test [19], the outcome was inactive.
